Assay results as given in PubChem BioAssay.
Results filed as inconclusive are left out. Activity calls are given as the source filed them.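 The calls were made as follows, unless noted: active = binding below the plate cutoff, the plate median minus 3 SD, with a reading above zero; inconclusive = below the plate cutoff but reading exactly zero; inactive = the rest.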

Assays:
[1] = yeast TOR pathway RPL19A-GFP modulators, primary screen, cell-based, S. cerevisiae, multiplex flow cytometry (AID 1862; in the data active = percent of DMSO control GFP below about 86%;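 also: lower values mimic rapamycin by blocking the RPL19A rise seen in DMSO cells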); settings: S. cerevisiae RPL19A-GFP strain, flow cytometry fluorescence, 3 h; at 10 µM; stronger effect = lower value
[2] = modulators of MEP2-GFP levels in yeast, primary screen, S. cerevisiae, multiplex flow cytometry (AID 1867;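 active = GFP response, as percent of the DMSO control, above the screen-wide mean plus 3 SD, about 139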;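 also: median GFP channel fluorescence of barcode-gated MEP2-GFP cells measured by flow cytometry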); settings: S. cerevisiae MEP2-GFP strain, 3 h, at 10 µM, stronger effect = higher value, 100% means same as DMSO wells
[3] = modulators of CIT2-GFP expression in yeast, primary screen, S. cerevisiae, GFP fusion, multiplex flow cytometry (AID 1870;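 active = percent response above a set limit, the screen-wide mean plus 3 SD, cut at about 130% in these data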;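 also: barcoded CIT2-GFP strain pooled with four other GFP strains with rapamycin as positive control; median GFP fluorescence per well over plate mean of DMSO wells so 100% = DMSO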); settings: 3 h, at 10 µM, stronger effect = higher value
[4] = modulators of LAP4-GFP expression in yeast, primary screen, S. cerevisiae, multiplex flow cytometry (AID 1873;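 active = GFP signal, as percent of the solvent control, above the screen mean plus 3 SD, about 149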); settings: 3 h, at 10 µM, stronger effect = higher value
[5] = modulators of AGP1-GFP expression in yeast TOR pathway, primary screen, cell-based, multiplex flow cytometry, S. cerevisiae (AID 1887;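 active = GFP signal above the screen-wide mean plus 3 SD, that is over about 124.5% of the solvent control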;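 also: AGP1-GFP fusion strain of S. cerevisiae within a five-strain barcoded multiplex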); settings: 3 h, at 10 µM, stronger effect = higher value
[6] = inhibitors of CD8+ T cell-vesicle binding, pilot screen, LFA-1/ICAM-1 modulator project, MLPCN validation set, flow cytometry (AID 2523;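 active = response below a set limit, under 55% cells CD8-positive and vesicle-bound, and CD8 cells' 90th-percentile brightness under 279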;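 as to vesicle binding response: mean PE anti-B7-1 fluorescence of CD8+ cells relative to row control; 100% = QL9-loaded vesicles with DMSO vehicle in the same plate row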); settings: 2C mouse CD8+ T cells, at 7 µM, stronger effect = lower value; double positive events: measured here: CD8+/vesicle+ event percentage
[7] = molecular target: Integrin beta-1 (Homo sapiens) + Integrin alpha-4 (Homo sapiens) (UniProt P13612+P05556); experiment: inhibition of HUTS-21 binding to VLA-4, pilot screen, VLA-4 allosteric modulator project, U937 cells, HUTS-21 mAb, flow cytometry, validation set (AID 2674;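 active = inhibition above 50%, about 3 SD of the validation set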;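 also: antibody binding induced by the VLA-4 ligand LDV present at three times its Kd; 0% = LDV ligand with antibody and no compound and 100% = antibody without LDV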); settings: HUTS-21 LIBS mAb binding, at 6.7 µM, stronger effect = higher value, binding induced by LDV ligand
[8] = superoxide lowering in aged yeast cells, pilot screen, validation compound set (AID 2706;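 active = superoxide response below 65% of plate, a cut near 3 SD across the whole screen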;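 also: yeast exposed to compound for one week at 30 degrees C before staining; 100% = mean of all compound wells on the same plate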); settings: S. cerevisiae aging, superoxide DHE fluorescence; at 10 µM; stronger effect = lower value
[9] = molecular target: Beta-adrenergic receptor kinase 1 (Homo sapiens) (UniProt P25098); experiment: GRK2 binders displacing RNA aptamer, biochemical, validation, human GRK2, bead flow cytometry (AID 488806;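 active = aptamer binding inhibition above 30%, about 3 SD of noise from non-fluorescent compounds; inactive = inhibition at or below 30%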); settings: bead-bound GRK2, FAM-aptamer displacement, at 10 µM, stronger effect = higher value
[10] = molecular target: Beta-2 adrenergic receptor (Homo sapiens) (UniProt P07550); experiment: beta2AR agonists driving receptor internalization, pilot screen, cell-based, FAP fluorogen, flow cytometry, validation set (AID 504459;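 active = percent response above 42, roughly 3 SD of non-fluorescent test compounds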;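 also: agonist-driven loss of surface beta2AR via internalization measured by FAP dye flow cytometry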); settings: Am2.2-beta2AR cells, FAP surface receptor flow cytometry; at 10 µM; stronger effect = higher value
[11] = molecular target: AP-2 complex subunit beta (Homo sapiens) (UniProt P63010); experiment: inhibitors of arrestin peptide binding to AP2, pilot screen, biochemical, validation set, GST-AP2 beads, flow cytometry (AID 504541;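 active = inhibition above 54%, about 3 SD of non-fluorescent compounds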;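 also: AP2 carries R879A mutation and is captured from E. coli lysate; bead-bound FITC arrestin peptide fluorescence measuring arrestin peptide binding to AP2; 0% = DMSO wells and 100% = excess unlabeled arrestin peptide control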); settings: FITC arrestin peptide, at 10 µM, stronger effect = higher value, AP2 beta2 appendage fragment, R879A mutant
[12] = yeast V-ATPase proton transport modulators, S. cerevisiae, pHLuorin, HTS validation (AID 504600; in the data active = response above about 15%;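 also: plate controls were DMSO for no effect and reference compound for full effect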); settings: S. cerevisiae pHLuorin cytosolic pH, at 10 µM, stronger effect = higher value
[13] = test system: anti-desmoglein-3 scFv antibody binding to human DSG3; experiment: inhibitors of anti-DSG3 scFv binding to DSG3, pilot screen, biochemical, validation compound set, bead-based, flow cytometry (AID 588368); settings: Protein G beads, DSG3-Fc, scFv-GFP binding, at 10 µM, stronger effect = lower value;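 also: signal is the median channel fluorescence of bead-bound GFP antibody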
[14] = inhibitors of fungal efflux pumps CDR1, CDR2, MDR1, pilot screen, validation compound set, multiplex, phenotypic (AID 588506;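 active = efflux inhibition above 0.42, the validation set average plus 4 SD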;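 also: Nile Red retained in cells so higher fluorescence means more efflux inhibition; 0 = negative control wells and 1 = enniatin B 25 µM full block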); settings: S. cerevisiae pump-expressing triplex, Nile Red efflux flow cytometry; at 10 µM; stronger effect = higher value; the pumps come from Candida albicans
[15] = molecular target: ATP-binding cassette sub-family B member 6 (Homo sapiens) (UniProt Q9NP58); experiment: ABCB6 transporter inhibitors, pilot screen, K562-ABCB6 cells, flow cytometry, validation set (AID 588550;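 active = inhibition above the screen-wide mean plus 3 SD, about 51%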;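 also: 0% = DMSO wells and 100% = benzethonium chloride 70 µM positive control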); settings: K562-ABCB6 porphyrin accumulation, 1 h, at 10 µM, stronger effect = higher value
[16] = promoters of myeloid differentiation in arrested cells, primary screen, cell-based, GFP/MAC1 double positive, flow cytometry, validation set (AID 588685;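 active = differentiation response of at least 50%, scaled between solvent and reference control, from cells with both markers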;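 also: compound exposure lasts four days before antibody staining and flow analysis; 0% = DMSO wells and 100% = 5 µM fulvestrant positive control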); settings: ER-HoxA9 marrow cells, stronger effect = higher value, normalized: vehicle 0, fulvestrant 100

Sequence of Beta-adrenergic receptor kinase 1 (Homo sapiens) (P25098 whole entry, looked up): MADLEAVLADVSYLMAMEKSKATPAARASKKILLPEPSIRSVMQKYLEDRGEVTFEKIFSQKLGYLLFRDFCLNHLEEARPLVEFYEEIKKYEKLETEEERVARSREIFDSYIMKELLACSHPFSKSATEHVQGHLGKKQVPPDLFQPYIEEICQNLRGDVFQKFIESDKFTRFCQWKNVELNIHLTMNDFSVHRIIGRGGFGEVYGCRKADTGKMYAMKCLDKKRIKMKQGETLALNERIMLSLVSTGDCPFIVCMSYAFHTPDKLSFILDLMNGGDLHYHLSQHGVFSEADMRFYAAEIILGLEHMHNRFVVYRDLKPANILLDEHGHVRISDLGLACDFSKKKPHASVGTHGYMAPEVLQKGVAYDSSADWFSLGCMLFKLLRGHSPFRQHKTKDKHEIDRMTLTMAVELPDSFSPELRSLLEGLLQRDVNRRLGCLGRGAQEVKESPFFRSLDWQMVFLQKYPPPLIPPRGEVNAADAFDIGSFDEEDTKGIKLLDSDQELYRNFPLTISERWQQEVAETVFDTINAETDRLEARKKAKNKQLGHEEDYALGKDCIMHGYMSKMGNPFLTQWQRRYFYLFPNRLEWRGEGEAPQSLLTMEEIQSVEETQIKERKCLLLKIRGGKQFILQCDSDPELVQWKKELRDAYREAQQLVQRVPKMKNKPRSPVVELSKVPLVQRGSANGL
Sequence of AP-2 complex subunit beta (Homo sapiens) (P63010 whole entry, looked up, the tested form may be a part, one chain of several): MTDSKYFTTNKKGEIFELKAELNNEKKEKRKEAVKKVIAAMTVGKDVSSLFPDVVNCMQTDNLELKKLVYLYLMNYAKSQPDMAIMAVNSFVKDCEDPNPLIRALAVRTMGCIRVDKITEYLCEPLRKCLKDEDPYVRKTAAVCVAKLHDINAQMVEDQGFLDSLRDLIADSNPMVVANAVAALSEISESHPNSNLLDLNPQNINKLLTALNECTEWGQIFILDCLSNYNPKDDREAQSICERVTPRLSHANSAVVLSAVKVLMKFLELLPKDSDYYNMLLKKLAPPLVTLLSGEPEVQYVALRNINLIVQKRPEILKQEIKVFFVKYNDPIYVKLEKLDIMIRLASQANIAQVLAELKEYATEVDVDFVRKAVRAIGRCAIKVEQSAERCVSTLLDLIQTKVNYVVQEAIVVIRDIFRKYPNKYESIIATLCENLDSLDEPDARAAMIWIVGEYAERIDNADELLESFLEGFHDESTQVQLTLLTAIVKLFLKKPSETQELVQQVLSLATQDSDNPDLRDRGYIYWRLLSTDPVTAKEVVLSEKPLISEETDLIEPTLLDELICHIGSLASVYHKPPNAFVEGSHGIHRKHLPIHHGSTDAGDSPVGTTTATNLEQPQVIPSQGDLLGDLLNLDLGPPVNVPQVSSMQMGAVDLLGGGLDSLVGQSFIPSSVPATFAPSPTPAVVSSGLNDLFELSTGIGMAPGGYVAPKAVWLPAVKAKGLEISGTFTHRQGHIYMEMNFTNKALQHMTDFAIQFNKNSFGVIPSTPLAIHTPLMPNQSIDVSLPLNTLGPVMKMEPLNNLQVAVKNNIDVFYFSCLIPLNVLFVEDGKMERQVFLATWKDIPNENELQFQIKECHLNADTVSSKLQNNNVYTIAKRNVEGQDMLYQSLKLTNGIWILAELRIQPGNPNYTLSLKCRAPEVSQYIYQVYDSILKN
Sequence of Integrin beta-1 (Homo sapiens) + Integrin alpha-4 (Homo sapiens) (P05556 whole entry, looked up): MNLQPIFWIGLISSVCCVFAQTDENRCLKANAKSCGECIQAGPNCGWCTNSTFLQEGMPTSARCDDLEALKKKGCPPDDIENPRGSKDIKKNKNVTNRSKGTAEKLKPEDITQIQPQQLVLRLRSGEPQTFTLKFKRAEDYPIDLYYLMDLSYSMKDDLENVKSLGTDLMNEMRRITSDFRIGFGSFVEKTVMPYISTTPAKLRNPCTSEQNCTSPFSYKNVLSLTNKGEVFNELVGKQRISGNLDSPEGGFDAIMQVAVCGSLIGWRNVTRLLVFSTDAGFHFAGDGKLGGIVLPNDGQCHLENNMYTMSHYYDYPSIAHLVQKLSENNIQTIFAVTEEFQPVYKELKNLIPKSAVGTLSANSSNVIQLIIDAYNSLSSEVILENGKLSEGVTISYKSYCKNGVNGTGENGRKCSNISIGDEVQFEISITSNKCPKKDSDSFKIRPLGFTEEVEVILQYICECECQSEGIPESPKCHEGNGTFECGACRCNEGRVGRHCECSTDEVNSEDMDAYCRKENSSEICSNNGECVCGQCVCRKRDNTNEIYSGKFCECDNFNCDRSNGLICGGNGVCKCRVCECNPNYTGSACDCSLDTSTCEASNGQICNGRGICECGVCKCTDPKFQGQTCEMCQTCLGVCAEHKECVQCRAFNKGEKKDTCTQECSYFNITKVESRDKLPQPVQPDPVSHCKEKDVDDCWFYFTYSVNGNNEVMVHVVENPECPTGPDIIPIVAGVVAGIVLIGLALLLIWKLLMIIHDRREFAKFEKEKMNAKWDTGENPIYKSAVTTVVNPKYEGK
Sequence of Integrin beta-1 (Homo sapiens) + Integrin alpha-4 (Homo sapiens) (P13612 whole entry, looked up): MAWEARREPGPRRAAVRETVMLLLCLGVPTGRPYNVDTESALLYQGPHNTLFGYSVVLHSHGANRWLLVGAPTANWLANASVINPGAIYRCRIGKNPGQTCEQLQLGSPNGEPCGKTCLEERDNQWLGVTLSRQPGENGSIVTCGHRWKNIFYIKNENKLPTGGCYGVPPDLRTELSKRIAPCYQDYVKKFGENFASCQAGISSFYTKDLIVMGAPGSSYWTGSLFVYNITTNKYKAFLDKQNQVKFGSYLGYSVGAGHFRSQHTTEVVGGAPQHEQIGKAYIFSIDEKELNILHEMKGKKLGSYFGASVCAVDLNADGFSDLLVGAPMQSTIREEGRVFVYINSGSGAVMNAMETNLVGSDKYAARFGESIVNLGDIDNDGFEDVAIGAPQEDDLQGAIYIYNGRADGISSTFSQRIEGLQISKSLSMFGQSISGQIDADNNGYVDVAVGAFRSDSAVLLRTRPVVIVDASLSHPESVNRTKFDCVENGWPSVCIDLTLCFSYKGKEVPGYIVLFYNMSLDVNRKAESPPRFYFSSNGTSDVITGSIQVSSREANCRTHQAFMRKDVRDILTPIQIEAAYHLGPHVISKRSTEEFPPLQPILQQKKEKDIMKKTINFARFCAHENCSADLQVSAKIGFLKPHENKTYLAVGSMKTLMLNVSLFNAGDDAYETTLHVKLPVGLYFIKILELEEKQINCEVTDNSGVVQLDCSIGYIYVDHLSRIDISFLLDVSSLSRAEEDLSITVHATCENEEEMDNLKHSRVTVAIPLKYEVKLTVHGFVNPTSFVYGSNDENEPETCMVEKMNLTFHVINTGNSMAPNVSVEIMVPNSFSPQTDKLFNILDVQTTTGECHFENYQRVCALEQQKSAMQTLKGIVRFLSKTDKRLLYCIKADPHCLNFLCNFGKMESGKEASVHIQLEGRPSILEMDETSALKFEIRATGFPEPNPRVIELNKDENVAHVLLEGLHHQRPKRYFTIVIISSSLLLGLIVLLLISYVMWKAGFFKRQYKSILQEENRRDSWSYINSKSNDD
Sequence of Beta-2 adrenergic receptor (Homo sapiens) (P07550 whole entry, looked up): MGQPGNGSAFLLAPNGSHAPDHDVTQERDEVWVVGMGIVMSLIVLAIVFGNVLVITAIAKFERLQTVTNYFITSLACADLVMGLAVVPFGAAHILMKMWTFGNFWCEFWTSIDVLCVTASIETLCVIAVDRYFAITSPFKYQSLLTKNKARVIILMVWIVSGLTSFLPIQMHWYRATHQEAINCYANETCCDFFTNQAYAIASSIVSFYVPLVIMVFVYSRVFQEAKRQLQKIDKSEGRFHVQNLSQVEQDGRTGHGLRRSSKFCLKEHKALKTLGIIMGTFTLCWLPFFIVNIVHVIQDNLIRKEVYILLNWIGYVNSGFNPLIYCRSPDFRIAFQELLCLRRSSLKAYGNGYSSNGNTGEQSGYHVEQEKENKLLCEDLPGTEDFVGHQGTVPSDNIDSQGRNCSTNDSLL
Sequence of ATP-binding cassette sub-family B member 6 (Homo sapiens) (Q9NP58 whole entry, looked up): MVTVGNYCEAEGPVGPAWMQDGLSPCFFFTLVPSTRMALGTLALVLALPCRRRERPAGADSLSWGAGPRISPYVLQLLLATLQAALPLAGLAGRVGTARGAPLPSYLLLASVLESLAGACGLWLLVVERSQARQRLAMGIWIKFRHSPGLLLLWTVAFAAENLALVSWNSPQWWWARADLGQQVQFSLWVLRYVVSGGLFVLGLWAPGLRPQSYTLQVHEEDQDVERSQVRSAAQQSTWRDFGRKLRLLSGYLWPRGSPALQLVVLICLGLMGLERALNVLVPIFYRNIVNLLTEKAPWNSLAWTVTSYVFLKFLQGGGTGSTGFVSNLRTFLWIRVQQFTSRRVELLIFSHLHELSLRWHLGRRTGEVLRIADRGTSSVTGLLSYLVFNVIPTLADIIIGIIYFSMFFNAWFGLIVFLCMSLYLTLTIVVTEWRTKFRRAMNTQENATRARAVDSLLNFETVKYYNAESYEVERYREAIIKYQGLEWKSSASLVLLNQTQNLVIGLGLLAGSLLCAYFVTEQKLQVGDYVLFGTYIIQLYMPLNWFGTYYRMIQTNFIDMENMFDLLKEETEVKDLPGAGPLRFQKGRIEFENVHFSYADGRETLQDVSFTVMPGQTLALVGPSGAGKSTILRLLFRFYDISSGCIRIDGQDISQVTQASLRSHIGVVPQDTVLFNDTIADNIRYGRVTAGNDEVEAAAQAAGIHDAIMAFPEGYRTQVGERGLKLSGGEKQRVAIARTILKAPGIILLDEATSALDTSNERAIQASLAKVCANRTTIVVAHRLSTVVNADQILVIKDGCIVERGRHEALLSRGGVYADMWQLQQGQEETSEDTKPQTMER

CCN(CC)c1ccc([C@H]2[C@@H]3CCCC[C@]3(O)CCN2CC(=O)NCc2ccco2)cc1
active: response [10] 47.5% | response [12] 25.9%
60.3%: double positive events [6]
inactive: percent of DMSO control GFP [1] 97.4% | GFP response vs DMSO [2] 108% | percent response of DMSO control [3] 91% | GFP response vs DMSO [4] 121% | GFP response, % of DMSO [5] 98.5% | vesicle binding response [6] 190% | inhibition [7] -25% | superoxide response (% of plate) [8] 95.1% | aptamer binding inhibition [9] 4% | inhibition [11] -7.96% | binding (% of control) [13] 99.5% | efflux inhibition (fraction of control) [14] 0.33 | inhibition [15] 8% | differentiation response [16] -7.2%

Cc1ccccc1-c1nn(-c2ccc(F)cc2F)cc1CNCCN(C)C
62%: double positive events [6]
inactive: percent of DMSO control GFP [1] 106% | GFP response vs DMSO [2] 103% | percent response of DMSO control [3] 116% | GFP response vs DMSO [4] 98.6% | GFP response, % of DMSO [5] 102% | vesicle binding response [6] 51.7% | inhibition [7] 13% | superoxide response (% of plate) [8] 90.2% | aptamer binding inhibition [9] -11% | response [10] -7.22% | inhibition [11] -6% | response [12] 3.34% | binding (% of control) [13] 103% | efflux inhibition (fraction of control) [14] -0.07 | inhibition [15] -15% | differentiation response [16] -5.62%

Cn1cc(CN2CCC(C(=O)N3CCCCC3)CC2)c(-c2ccccc2F)n1
inactive: percent of DMSO control GFP [1] 95.9% | GFP response vs DMSO [2] 137% | percent response of DMSO control [3] 104% | GFP response vs DMSO [4] 85.8% | GFP response, % of DMSO [5] 94.2% | vesicle binding response [6] 131% | inhibition [7] 5.49% | superoxide response (% of plate) [8] 92.8% | aptamer binding inhibition [9] 4% | response [10] -5.43% | inhibition [11] 0.65% | response [12] -1.21% | binding (% of control) [13] 104% | efflux inhibition (fraction of control) [14] -0.02 | inhibition [15] 16% | differentiation response [16] 0%
63.2%: double positive events [6]

O=C(O)CCCNc1ccc(S(=O)(=O)Nc2ccccc2C(=O)O)cc1C(=O)O
inactive: percent of DMSO control GFP [1] 105% | GFP response vs DMSO [2] 94.1% | percent response of DMSO control [3] 116% | GFP response vs DMSO [4] 83.5% | GFP response, % of DMSO [5] 97% | vesicle binding response [6] 187% | inhibition [7] 12% | superoxide response (% of plate) [8] 101% | aptamer binding inhibition [9] 5% | response [10] -8.58% | inhibition [11] -4.62% | response [12] -5.39% | binding (% of control) [13] 102% | efflux inhibition (fraction of control) [14] -0.14 | inhibition [15] 17% | differentiation response [16] 4.15%
64.9%: double positive events [6]

Cc1ccccc1NC(=O)C1(C)Cc2ccccc2C(=O)O1 (stereo not drawn)
61.4%: double positive events [6]
inactive: percent of DMSO control GFP [1] 100% | GFP response vs DMSO [2] 103% | percent response of DMSO control [3] 92.9% | GFP response vs DMSO [4] 131% | GFP response, % of DMSO [5] 101% | vesicle binding response [6] 161% | inhibition [7] 10.5% | superoxide response (% of plate) [8] 96.3% | aptamer binding inhibition [9] 1% | response [10] -11% | inhibition [11] 29.5% | response [12] -1.4% | binding (% of control) [13] 101% | efflux inhibition (fraction of control) [14] -0.28 | inhibition [15] -4% | differentiation response [16] 18.4%

COc1ccc(-c2nc3c(=O)n(C)c(=O)[nH]c3n2CCc2ccccc2)cc1
64%: double positive events [6]
inactive: percent of DMSO control GFP [1] 111% | GFP response vs DMSO [2] 103% | percent response of DMSO control [3] 115% | GFP response vs DMSO [4] 93.1% | GFP response, % of DMSO [5] 104% | vesicle binding response [6] 232% | inhibition [7] 13.2% | superoxide response (% of plate) [8] 107% | aptamer binding inhibition [9] 0% | response [10] 12.6% | inhibition [11] -0.08% | response [12] -6.09% | binding (% of control) [13] 99.3% | efflux inhibition (fraction of control) [14] -0.13 | inhibition [15] 3% | differentiation response [16] -23.2%

O=C(O)c1cc2cc(F)ccc2[nH]1
64.7%: double positive events [6]
inactive: percent of DMSO control GFP [1] 101% | GFP response vs DMSO [2] 101% | percent response of DMSO control [3] 105% | GFP response vs DMSO [4] 98.6% | GFP response, % of DMSO [5] 102% | vesicle binding response [6] 894% | inhibition [7] -15% | superoxide response (% of plate) [8] 113% | aptamer binding inhibition [9] 3% | response [10] 0.15% | inhibition [11] 8.62% | response [12] 1.32% | binding (% of control) [13] 97.2% | efflux inhibition (fraction of control) [14] -0.14 | inhibition [15] 14% | differentiation response [16] -1.71%

O=C(c1cccnc1)N1N=C(C2CC2)CC1(O)C(F)(F)F (stereo not drawn)
inactive: percent of DMSO control GFP [1] 99.1% | GFP response vs DMSO [2] 104% | percent response of DMSO control [3] 93.9% | GFP response vs DMSO [4] 115% | GFP response, % of DMSO [5] 104% | vesicle binding response [6] 353% | inhibition [7] -7.25% | superoxide response (% of plate) [8] 106% | aptamer binding inhibition [9] 2% | response [10] -5.28% | inhibition [11] 2.62% | response [12] -0.29% | binding (% of control) [13] 101% | efflux inhibition (fraction of control) [14] -0.1 | inhibition [15] 10% | differentiation response [16] -28%
60.4%: double positive events [6]

CCOC(=O)C(=Cc1ccccc1OC)C(=O)OCC
55.3%: double positive events [6]
inactive: percent of DMSO control GFP [1] 95% | GFP response vs DMSO [2] 108% | percent response of DMSO control [3] 91% | GFP response vs DMSO [4] 132% | GFP response, % of DMSO [5] 92.9% | vesicle binding response [6] 189% | inhibition [7] -18.2% | superoxide response (% of plate) [8] 102% | aptamer binding inhibition [9] -2% | response [10] -11.8% | inhibition [11] 0.13% | response [12] 0.91% | binding (% of control) [13] 98.9% | efflux inhibition (fraction of control) [14] -0.03 | inhibition [15] 4% | differentiation response [16] -12%
